High-throughput results deposited in PubChem by Center for Chemical Genomics, University of Michigan.
CDC25B-CDK2 inh: primary biochemical HTRF screen for blockers of M-phase inducer phosphatase 2 binding to CDK2/cyclin A; 0.72% of 94,000 active; z-score (test concentration not listed); AID 1259370, 2018; HTRF CDC25B-CDK2/CyclinA binding, anti-His/anti-Flag; hits give high values; in the data active = z-score above about 3.2
HIV TAR-Tat: TAR RNA-Tat peptide displacers, HIV-1, primary screen, biochemical, FRET, FAM/TAMRA-labeled Tat; HIV-1 TAR RNA, Tat peptide displacement FRET; hits give high values; z-score (concentration not given with the values); 0.6% of 100,000 active; active = z-score of 3 or more in at least 2 runs
Numbers without * were called inactive; . = not tested or not shown. Compounds with a hit are over-represented: about 0.93% of the library has one in this group of screens.

SMILES | CDC25B-CDK2 inh | HIV TAR-Tat
N#CC1=C2SCN(Cc3ccco3)CN2C(=O)CC1c1ccc(F)cc1 (stereo not given) | 6* | -1.5
C#CC[n+]1cccc2cc(O)ccc21 | 5.2* | .
CCOC(=O)N1CCc2c(sc(N)c2C#N)C1 | 5.7* | .
CCOc1ccccc1NC(=O)N1c2ccccc2NC2=C(C(=O)CCC2)C1c1cccs1 (stereo not given) | . | 21*
CCCCCn1c(=O)c2c(nc3n2CCN3c2ccc(C)cc2)n(C)c1=O | . | 5.2*
O=c1c2c(nc3c(-c4ccccc4)c(-c4ccccc4)[nH]n13)CCCC2 | -1.2 | .
COc1ccccc1OCCSc1nc(-c2ccc(Cl)cc2)nc2cc(=O)[nH]n12 | . | 3.9
O=C(c1ccc2c(c1)OCO2)N1CCN(S(=O)(=O)c2cc3c4c(c2)CCN4C(=O)CC3)CC1 | . | 1
CCOc1ccc(S(=O)(=O)N(C(=O)c2ccco2)c2cc3sc(=O)oc3c3ccccc23)cc1 | -0.58 | 0.98
COc1ccc(C2CC(=O)N3CN(CCc4ccccc4)CSC3=C2C#N)cc1OC (stereo not given) | -1.4 | 0.76
CCCCN(C)CCCNC(=O)C1CCCN(c2nn3c(=O)cc(C)nc3s2)C1 (stereo not given) | -2.1 | 3.2
COc1ccc(N2CSC3=C(C#N)C(c4cccc(OC)c4)CC(=O)N3C2)cc1 (stereo not given) | 6.1* | 0.29
CC(C)(C)c1nnc2sc(/C=C/c3ccco3)nn12 | -1.5 | -2.2
Cc1nn2cc(-c3ccccc3)cc2c2c(C)n(Cc3ccccc3)c(C)c12 | -0.81 | 0.12
O=C(O)c1cccc(Nc2cc(N3CCOCC3)c3noc4c3c2C(=O)c2ccccc2-4)c1 | -0.18 | 7*
Cc1ccc(C(=O)COC(=O)c2ccc3c(c2)-c2ccccc2C3=O)cc1C | -2 | .
COCCCN=C1NS(=O)(=O)C(c2ccc(Cl)cc2)=C1C | 0.57 | 0.36
O=C(c1ccc2c(c1)C(=O)c1ccccc1-2)c1ccccc1Br | -1.4 | .
CCOC(=O)CN1CSC2=C(C#N)C(c3ccc(Cl)cc3)CC(=O)N2C1 (stereo not given) | 3.8* | 3.3
O=C(NCc1ccc2c(c1)OCO2)c1cc(-c2cccnc2)nc2ccccc12 | . | 0.95
Nc1ccc(C(=O)O)cc1 | . | 1.6
O=c1c(O)c(-c2ccc(O)cc2O)oc2cc(O)cc(O)c12 | -1.9 | 25*
O=C(O)CSCCS(=O)(=O)c1ccc(Cl)cc1 | -1 | .
Cc1onc(-c2ccccc2)c1NC(=O)Nc1ccc(C2=NC(C)(C)CO2)cc1 | 5.6* | .
CC(=O)N1N=C(COc2ccc(Cl)cc2)OC1c1cc2c(cc1Br)OCO2 (stereo not given) | . | 0.89
SMILES | CDC25B-CDK2 inh | HIV TAR-Tat
COCCOC(=O)C1=C(C)NC2=C(C(=O)C(C(=O)OC)C(C)C2)C1c1cccc(Cl)c1 (stereo not given) | -0.36 | -0.52
COc1ccc(S(=O)(=O)NCCc2cn3cccc(C)c3n2)cc1C | 1.1 | .
CC(c1ccccc1)N1CSC2=C(C#N)C(c3ccc(F)cc3)CC(=O)N2C1 (stereo not given) | 3 | 2.8
O=C(C1CC1)N1CCc2cc(Br)cc(S(=O)(=O)NCCCN3CCCCCC3)c21 | 0.92 | .
O=C1c2c(O)cc(O)cc2OC(c2ccc(O)c(O)c2)C1O (stereo not given) | -1 | .
CCNc1cc(N2CCN(CCO)CC2)c2noc3c2c1C(=O)c1ccccc1-3 | 8.1* | 15*
OCCNC(=S)Nc1ccc2nc3c4ccccc4c4ccccc4c3nc2c1 | 21* | .
CN(CC(=O)NC1CCCC1)S(=O)(=O)c1ccc2[nH]c(=O)oc2c1 | . | -0.84
Cc1ccc(C)n1-c1ccc(Cl)cc1C(=O)O | -2.1 | 14*
CC1(C(=O)NC2CCCCC2)Cn2c(cc3occc32)C(=O)N1CCN1CCOCC1 (stereo not given) | . | 4*
CCOC(=O)c1c(/N=C/c2cc(Cl)cc(Cl)c2O)sc2c1CCC2 | -2 | .
COc1ccccc1C1CC(=O)N2C(=C1C#N)SCC2(O)c1ccccc1 (stereo not given) | -7 | .
O=C1NC(=S)N/C1=C/c1ccc(-c2cc(C(=O)O)ccc2Cl)o1 | 3.6* | .
c1ccc(N2CCN(c3c4c(nc5ncnn35)CCCC4)CC2)cc1 | . | 0.69
CC(Sc1nc2c(c(=O)[nH]1)CCCC2)C(=O)Nc1ccc(Br)cc1 (stereo not given) | -1.9 | 13*
O=C1CC(c2ccco2)CC2=C1C(c1ccco1)Nc1ccccc1N2 (stereo not given) | -0.52 | 0.63
Cc1ccccc1-c1nnc(CN2CCc3ccccc32)o1 | -3.6 | -0.62
S=c1[nH]nc2n(Cc3ccccc3)c3ccccc3n12 | -4.3 | .
CCOC(=O)Cn1c2ccc(Cl)cc2c2nc3ccccc3nc21 | 19* | 0.94
Cc1c(C(=O)Cn2ccnc2)sc2ccc(Cl)cc12 | 14* | .
CCC(C(=O)NCCc1cccs1)n1nc(C)c2sc3ccccc3c2c1=O (stereo not given) | -1.1 | 1.5
Cc1ccc(N2CSC3=C(C#N)C(c4cccc(F)c4)CC(=O)N3C2)cc1 (stereo not given) | 4.7* | -1.2
COc1cccc(C2CC(=O)N3CN(c4ccccc4)CSC3=C2C#N)c1 (stereo not given) | 0.82 | -1.5
Nc1ccc(C(=O)O)c(O)c1 (tested in a mixture with another compound) | . | 16*
O=C(O)c1cc(O)ccc1O | . | 3.2
SMILES | CDC25B-CDK2 inh | HIV TAR-Tat
N#CC1=C2SCN(Cc3ccco3)CN2C(=O)CC1c1cccs1 (stereo not given) | 2.5 | 1.2
O=C(NCC(c1ccc2c(c1)OCO2)N1CCOCC1)C(=O)NC1CCCC1 (stereo not given) | . | 1.1
Cc1occc1-c1nnc2sc(-c3ccc(-c4cccc(Cl)c4)o3)nn12 | -0.12 | 1.7
O=C(O)c1ccc(-c2cc(C(=O)O)c3c(-c4ccccc4)[nH]nc3n2)cc1 | . | 1.8
CCCCN(CC)CCNC(=O)Cn1ncc2c(=O)oc3ccc(C)cc3c21 | -1.6 | 1.5
COc1ccc(-c2nc(N(CCCN3CCOCC3)Cc3ccco3)c3ccccc3n2)cc1 | . | 0.61
CN1CCN(S(=O)(=O)c2ccc3c(c2)CCCC(=O)N3)CC1 | . | -0.12
CC(=O)Nc1sc2c(c1C#N)CCCC2 | 0.23 | 0.23
CCc1ccccc1N1CSC2=C(C#N)C(c3ccccc3)CC(=O)N2C1 (stereo not given) | 6.9* | -1.2
CCOc1ccc(C2CC(=O)N3CN(c4ccc(CCO)cc4)CSC3=C2C#N)cc1 (stereo not given) | 7.2* | -1.6
CSc1cccc(NC(=O)CCS(=O)(=O)c2ccc3c(c2)n(C)c(=O)c(=O)n3C)c1 | 0.05 | 0.71
COc1ccc(-c2noc(N3CCN(Cc4ccccc4)CC3)n2)cc1OC | . | 0.18
Cn1c(=O)n(C/C=C/c2ccccc2)c(=O)c2c1nc1n2CCN1c1ccc(F)cc1 | . | 12*
CCN(CC)c1nc(-c2cccc(OC)c2OC)no1 | . | 0.9
O=C(Nc1ccccc1SCc1cc(=O)n2c(-c3ccccc3)csc2n1)c1ccco1 | . | 8.4*
